About 83,000 compounds went through this panel and 20% of them were active in at least one assay; those are over-represented in the sample as a whole.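 Interpretation: 100, growth as untreated; towards 0, rising growth inhibition; 0, no net growth; 0 to -100, cell death. Compounds scoring below 10 were considered active.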 A number with no mark means an inactive call. Active and inactive are the calls of the source.
What follows are compounds tested on NCI-H460 lung (assay: NCI-60 one-dose screen, 48 h (100 = growth as untreated, 0 = no growth, -100 = all killed)). Details: 10 µM unless noted.
Experimental: Growth inhibition of the NCI-H460 human Non-Small Cell Lung tumor cell line is measured as a screen for anti-cancer activity. Cells are grown in 96 well plates and exposed to the test compound for 48 hours. Compounds are tested at a single concentration, which is 10^-5 M for most compounds. The reported endpoint is percent growth (GI% or GIPRCNT), where numbers from 0 - 100% represent growth inhibition, and numbers from -100% - 0 represent cell death. For example, a value of 40 represents 60% growth inhibition. A value of 0 means no net growth occurred over the course of the experiment. A value of -40 indicates 40% of cells at the beginning of the experiment died by the end of the experiment. A value of -100 means all cells are dead at the end of the experiment.
NCI-60 Human Tumor Cell Lines Screen was performed using the standard one-dose NCI protocol, which is described in more detail at https://dtp.cancer.gov/discovery_development/nci-60/default.htm.
Compounds with GIPRCNT values below 10 were considered active. Activity score was based on GIPRCNT using the following formula: […]
Score is 0 for GIPRCNT values of 100 or above, 50 for GIPRCNT values of 0, and 100 for GIPRCNT values of -100.

| Structure (SMILES) | growth |
| --- | --- |
| COc1cc(/C=C2\COc3ccc(-c4ccccc4)cc3C2=O)cc(OC)c1 | 66.7% |
| O=C1c2ccc3c4c(ccc(c24)C(=O)N1CCCNCc1ccccc1)C(=O)N(CCCNCc1ccccc1)C3=O | -73.1% (active) |
| O=C(Cn1c(C(=O)c2ccccc2)nc2ccccc21)c1ccc(F)cc1 | 98.6% |
| Cc1ccc(/C=C(/C#N)n2nnc3cccc(F)c32)cc1 | -34.8% (active) |
| COc1ccc(C(=O)C2C(C#N)C(C#N)C3C=Cc4ccccc4N32)cc1 (stereo not given) | 19.1% |
| O=C(NCCNc1nccc(-c2c(-c3cccc(F)c3)nc3sccn23)n1)c1ccc(Cl)cc1 | 35.8% |
| C=C1C(=O)O[C@H]2[C@H]1CC/C(CNC(=O)c1cccc3ccccc13)=C\CC[C@@]1(C)O[C@@H]21 | 78.6% |
| COc1ccc(NC(N)=NCCCOc2ccc(F)cc2)cc1 | 101% |
| C[C@H]1[C@H](C)CC[C@]2(C(=O)NCC#CCN3CCN(C)CC3)CC[C@]3(C)C(=CC[C@@H]4[C@@]5(C)Cc6c([nH]c7ccccc67)C(C)(C)[C@@H]5CC[C@]43C)[C@H]12 | 3.53% (active) |
| CCCCCCOc1ccc(/C=N/Nc2cc(C)nc3ccc(Cl)cc23)cc1 | -80% (active) |
| Nc1nc(Nc2ccccc2SSc2ccccc2Nc2nc(N)nc(-c3cccs3)n2)nc(-c2ccsc2)n1 | 55.9% |
| CC/C(=C\c1ccc(OC)cc1)C(=O)c1ccc(OC)cc1 | 102% |
| O=C(CSc1nc2ccccc2[nH]1)NCc1ccccc1 | 103% |
| CCOC(=O)Oc1c(OC)cc(C(=O)c2ccc(OC)c(O)c2OC)cc1OC | 8.66% (active) |
| COc1cc(NCCCCCNC(C)(C)C)c2ncccc2c1 | 111% |
| COc1ccc(NC(=O)c2cc(NCc3cc(O)ccc3O)ccc2O)cc1 | 87.2% |
| COc1cc(-c2csc(NC(=O)c3cc(F)cc(C(F)(F)F)c3)n2)cc(OC)c1OC | 19.5% |
| N=C(N)c1ccc(OCCCCCCCCCCOc2ccc(C(=N)N)cc2)cc1 | -88.6% (active) |
| O=C(NO)c1ccc(-n2nc(-c3ccccc3)c3ccccc32)cc1 | 26.6% |
| N#Cc1c(-c2ccccc2)nc2c(c(-c3ccccc3)nn2-c2ccccc2)c1-c1ccc(O)cc1 | 9.14% (active) |

| Structure (SMILES) | growth |
| --- | --- |
| O=C1Nc2cc(-c3ccc(NC(=O)C4CC4)cc3)ccc2/C1=C/c1ccc[nH]1 | 61.4% |
| Cc1ccc(-c2nc3ccccn3c2/C=C2/C(=O)Nc3cc(Cl)ccc32)cc1 | 82.3% |
| CCN1Cc2nc3sc(C)c(C)c3c(=O)n2C=C1C | 115% |
| CCCCC/C=C/C(C)=C/C1CC(C)C/C=C/CCC(O)C(OC(N)=O)CCC(C)CC(O)C(C)C(=O)O1 (stereo not given) | 67% |
| N#CC1=C(N)Oc2c(ccc3ccccc23)C1c1ccccc1Cl (stereo not given) | 5.27% (active) |
| O=S(=O)(NCCNc1nccc(-c2c(-c3cccc(F)c3)nc3sccn23)n1)c1ccccc1 | 25.9% |
| CCCNC(=O)Oc1ccc(/C(=C(\C)c2ccccc2)c2ccc(OCCCN(C)C)cc2)cc1 | 75.1% |
| N#CC(C#N)=Cc1cc2ccccc2nc1Oc1ccc(C(F)(F)F)cc1 | 97.4% |
| O=C1Nc2cc(-c3ccc(NS(=O)(=O)c4ccccc4)cc3)ccc2/C1=C/c1ccc[nH]1 | 11.4% |
| CC(=O)[C@@H]1CC[C@]2(C(N)=O)CC[C@]3(C)[C@H](CC[C@@H]4[C@@]5(C)CCCNC(C)(C)[C@@H]5CC[C@]43C)[C@@H]12 | 86.2% |
| COc1cc(F)c(/C=C/c2cc(/C=C/c3cc(OC)c(OC)cc3F)on2)cc1OC | 72.1% |
| CCCCCCCCOc1ccc(/C=N/Nc2cc(C)nc3ccc(Br)cc23)cc1 | 16.1% |
| O=C(C1CCC1)N1N=C(c2ccc(-n3ccc(C(F)(F)F)n3)cc2)CC1c1ccc[nH]1 (stereo not given) | 101% |
| CCc1ccc(-c2cn3ccnc3c(-c3ccc4ncn(Cc5ccccc5)c4c3)n2)cc1 | 58% |
| N/C(=N\C(N)=N\c1nc2ccccc2s1)c1cccc(Cl)c1 | 51.7% |
| CCOC(=O)CCN(CC(C)C)C(=S)Nc1ccccc1 | 107% |
| Cc1ccc(/C=N/NC(=O)CSc2nc3ccccc3c(=O)n2Cc2ccc(S(N)(=O)=O)cc2)cc1 | 98.5% |
| CCOC(=O)Oc1c(OC)cc(C(=O)c2ccc(OC)c(OC(=O)CCl)c2OC)cc1OC | 10.4% |
| CC(C)N1C(=O)/C(=C2\SC(=S)N(C(C)C)C2=O)SC1=S | 101% |
| COc1cc(C2=C(c3cn(C)c4ccccc34)COC2=O)cc(OC)c1OC | 3.03% (active) |

From PubChem BioAssay (NCI)
